# Screening data from PubChem.
# A selection: hits, their analogues and other compounds. The true share with any hit is near 2.3%.
# 697 NFkB inh: lowers PMA/ionomycin-induced NF-kB signal in 697 B cells; 697 B-cell NF-kB luciferase reporter, 16 h; 330,000 tested, 0.33% active; inhibition, % at 4 µM; AID 435022; in the data active = inhibition above about 35%
# Gli-Sufu block: antagonists of Gli-Sufu signaling | Sufu-KO-LIGHT fibroblasts, Gli luciferase reporter luminescence | inhibition, % at 5 µM | 340,000 tested, 0.74% active | AID 588413;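 active = inhibition above about 55%, limit read from the data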;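 also: 0% = DMSO-treated cells and 100% = wells with medium but no cells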
# aSyn 5UTR inh: 5' untranslated region of α-synuclein, MLPCN primary screen; alpha-synuclein 5'UTR reporter, inhibitor activity; inhibition, % (tested at 7.5 µM); 300,000 tested, 0.82% active; in the data active = inhibition above about 60%;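 also: H4 neuroglioblastoma cells stably carrying SNCA 5'UTR luciferase fusion; 0% = DMSO wells and 100% = positive control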
# Jurkat NFkB inh: lowers PMA/ionomycin-induced NF-kB signal in Jurkat cells; PMA/ionomycin-induced NF-kB luciferase reporter, luminescence; inhibition, % at 4 µM; 330,000 tested, 0.53% active; AID 435003; in the data active = inhibition above about 50%
# Shn3 3UTR inh: Schnurri-3 reporter inhibition in Clone20 osteoblasts. inhibition, % at 12.5 µM. Clone20 osteoblast Shn3 3'UTR firefly luciferase, 24 h. AID 588674. 360,000 tested, 0.52% active;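 active = mean inhibition of at least 75% with every replicate also reaching 75%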;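 also: 0% = median of neutral control wells and 100% = pilot-screen positive control compound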
# TAG inh: triacylglycerol accumulation inhibition; H9c2 cells, Nile Red lipid (TAG) fluorescence; cells loaded with 200 µM oleic acid; inhibition, % at 12.5 µM; 230,000 tested, 0.66% active; AID 651582;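 active = pattern-corrected inhibition of lipid staining of at least 50% with the nuclear-stain viability signal not falling by more than 50%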;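 also: 0% = DMSO wells and 100% = triacsin C control wells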
# * hit, by the source's call; u = inconclusive; x = no result shown.
SMILES,697 NFkB inh,Gli-Sufu block,aSyn 5UTR inh,Jurkat NFkB inh,Shn3 3UTR inh,TAG inh
CN(C)CC/C=C1\c2ccccc2Sc2ccc(Cl)cc21,-2.4,11.4,-7.4,-6.1,-24.2,12.8
O=C(CCCN1C(=O)/C(=C/c2ccc(F)cc2)SC1=S)Nc1ccc(C(=O)O)cc1,x,x,x,x,3.8,2.7
COc1ccc(-n2c(SC(C)C(=O)Nc3ncc(Cl)cc3Cl)nc3ccccc32)cc1 (stereo not drawn),x,-36.6,76.6*,x,76.6,x
O=C(CCC1CCCCC1)NCc1cccnc1,16.2,-3.0,14.3,2.4,37.0,x
Brc1ccc(N=Nc2ccc3ccccc3n2)cc1,-127.1,-27.0,94.5*,47.2,81.6,-25.7
Cc1ccc(-c2nc3[nH]c(=O)cc(NC(=O)c4cccs4)n3n2)cc1,-10.3,-50.4,-8.0,6.5,7.9,18.2
Clc1ccc(-n2ncc3c(N4CCCC4)ncnc32)cc1,-208.0,17.2,92.3*,-100.8,66.4,x
c1ccc(Nc2ncnc3sc4c(c23)CCC4)cc1,-16.1,-14.7,-38.7,0.5,-6.0,x
CCOc1cc(C2NC(=S)NC(C)=C2C(=O)Nc2ccc(OC)cc2)ccc1O (stereo not drawn),-10.8,0.2,9.6,1.5,2.5,x
O=C(Nc1cccc(Cl)c1N1CCCCC1)c1ccc2c(c1)OCCO2,19.3,-2.9,22.9,8.1,29.7,-29.1
CC(c1ccc(F)cc1)n1cc(C(=O)NCc2ccccn2)nn1 (stereo not drawn),17.0,-6.4,-10.2,-6.8,40.4,x
Cn1cnc([N+](=O)[O-])c1S(=O)(=O)Oc1ccccc1,x,2.6,x,x,94.6*,14.6
COc1cccc(/C=N/NC(=O)C(C)n2nnc3ccccc32)c1 (stereo not drawn),5.6,2.0,8.6,7.0,11.7,x
CCc1cc(C(=O)NN2C(=O)NC3(CCCCC3)C2=O)sc1C,-0.5,1.6,x,7.1,-3.2,2.8
C/C(=N\NC(=O)c1ccccc1OCc1ccc(F)cc1)c1ccccn1,-79.7,46.8,x,37.1,93.2*,-2.7
COc1ccc(/C=N/Nc2nncc3ccccc23)cc1,-210.7,-100.2,67.1*,-82.3,12.3,x
CCOc1ccc(C(=O)N[C@H](C(=O)Nc2cccc(S(=O)(=O)N3CCCCC3)c2)C(C)C)cc1,11.6,-5.2,75.6*,25.5,19.1,x
CCCNC(=O)c1ccc2c(=O)c(O)c(-c3ccc(C)cc3)[nH]c2c1,-63.5,33.2,68.6*,10.4,-77.6,-1.5
CCCn1c(NCc2ccco2)nc2c1c(=O)n(C)c(=O)n2C,-22.7,5.9,-7.2,9.8,9.4,x
C#CCOCCOCCOCCNc1nc(N2CCN(C(=O)CCCCCCCCCCNC(=O)[C@H](CCCCN)n3cc(C)nn3)CC2)nc(N2CCN(C(=O)CCCCCCCCCCNC(=O)[C@@H]([C@H](C)CC)n3cc(CCCCCN)nn3)CC2)n1,-24.9,x,x,9.4,77.5,74.6*
Cc1ccc2nc3sc(C(=O)N4CCOCC4)c(N)c3cc2c1,13.1,6.2,99.7*,-6.0,52.0,12.4
CC(=NCCc1c(C)[nH]c2ccc(OCc3ccccc3)cc12)C1=C(O)CC(c2ccccc2)CC1=O (stereo not drawn),-31.9,10.1,10.4,7.2,19.5,8.5
COCc1cc(C)nc(NC2CC(C)(C)NC(C)(C)C2)c1C#N,13.4,-17.3,11.9,1.9,3.9,x
CCC(=O)NC(c1ccc(OC)c(OC)c1)c1cc(Cl)c2cccnc2c1O (stereo not drawn),x,8.3,111.1*,x,u,46.4
CCOC(=O)CC(NS(=O)(=O)c1ccc(OC)c(C)c1)c1cccc([N+](=O)[O-])c1 (stereo not drawn),-11.7,-18.3,12.6,-5.2,-18.1,-18.7
SMILES,697 NFkB inh,Gli-Sufu block,aSyn 5UTR inh,Jurkat NFkB inh,Shn3 3UTR inh,TAG inh
O=C(/C=C/c1ccco1)Nc1nc(-c2ccc(F)c(F)c2)cs1,-96.1,57.9*,-99.6,-6.5,x,x
Cc1ccccc1CN1CC2=C(CCN(Cc3ccccc3)C2=O)N2CCN=C12,x,x,x,x,81.1*,x
CCC(CC)NC(=O)c1cc2c(C)nn(Cc3ccccc3Cl)c2s1,30.4,-0.4,70.5*,2.0,17.6,32.3
COc1ccc(C2NCCc3c2[nH]c2ccccc32)cc1COc1ccc(F)cc1 (stereo not drawn),22.2,10.5,-2.0,-4.3,-28.2,114.8*
CCn1c(O)c(N=Nc2ccc3ccccc3n2)c2ccccc21,-102.0,-87.4,-143.1,-112.3,-85.6,17.1
CC(=O)c1sc(NC(=O)c2ccccc2)nc1-c1ccccc1,-83.6,-97.4,-139.0,-83.3,-51.1,-11.6
Cc1cc(C)c2nc(NCCCNC(=S)NCCCN(C)C)c(C#N)cc2c1,-8.8,10.6,96.4*,-11.5,-10.6,13.5
COc1ccc(Br)cc1/C=C/C(=O)c1ccc(NC(C)=O)cc1,x,12.2,x,x,96.9*,x
Cc1c(CN2CCN(c3cccc(C(F)(F)F)c3)CC2)c(=O)n(-c2ccccc2)n1C,-23.0,-11.3,3.2,4.0,6.7,-1.4
COc1ccc(C=C2C=C(C(C)(C)C)C(=O)C(C(C)(C)C)=C2)cc1OC,-82.1,28.5,-0.4,-38.4,93.2*,x
O=C(CSc1nnc(SCc2ccccc2)s1)N/N=C/C=C\c1ccco1,2.4,-5.9,-17.0,-1.2,-11.9,-2.9
Cc1cc(-n2c(C)cc(C(=O)CSc3nc(N)cc(=O)[nH]3)c2C)no1,-22.6,17.4,6.5,17.3,68.6,-0.4
Cc1ccc(S(=O)(=O)N2[C@H](c3cccc(Cl)c3)CC(=O)[C@@H]3CN(S(=O)(=O)c4ccccc4C)[C@H](c4ccc(Cl)cc4)C[C@@H]32)cc1,x,x,x,x,89.3*,12.0
COC(=O)c1ccc(NC(=O)CSc2nncn2-c2ccccn2)cc1,5.8,-11.6,10.1,8.1,-0.3,x
N#C/C(=C\c1ccc(N2CCOCC2)o1)c1nc2ccccc2[nH]1,5.7,-66.5,15.1,5.2,17.0,-209.9
O=C(Nc1ccc(N2CCOCC2)c(Cl)c1)c1cc2ccccc2o1,-144.3,-1.8,-203.7,-109.9,-6.8,x
CCCCC(=O)NC(c1ccccc1OC)c1ccc2cccnc2c1O (stereo not drawn),-10.9,48.4,101.2*,41.5,93.9*,90.8
Cc1c(C(=O)O)[nH]c2c1C(=O)CC(c1ccc(C(C)(C)C)cc1)C2 (stereo not drawn),-12.1,1.0,-30.9,-0.2,-53.2,x
C/C(=N/NC(=O)c1ccccn1)c1ccncc1,-26.1,2.8,-115.7,-44.1,-33.8,x
Cc1ccccc1OCCCC(=O)Nc1nccs1,-3.7,2.4,26.6,-2.3,14.1,x
O=C(Nc1ccc(-c2nc3cccnc3s2)cc1)C1CCCO1 (stereo not drawn),-148.1,-71.3,87.3*,-20.1,83.5,13.0
COc1ccc(-c2nsc3c(N4CCCCC4)ncnc23)cc1,-217.3,41.1,85.4*,-3.4,61.1,-16.8
O=C(CS(=O)(=O)c1ccc(Cl)cc1)NCCS(=O)(=O)c1ccc(Cl)cc1,13.2,1.4,5.6,3.2,4.5,0.4
